KDM4E inh: inhibitors of human JMJD2E histone demethylase; B2RXH2; JMJD2E catalytic domain, FDH-coupled NADH fluorescence (FDH is formaldehyde dehydrogenase); Potency, µM (series often up to 57.1 µM), hits mostly inhibitors; actives 1.6% (n = 230,000); AID 2147; also: nearly all actives have a fitted effect of over 50% in size
HPGD inh: inhibitors of human 15-hydroxyprostaglandin dehydrogenase (HPGD). P15428. purified HPGD, NADH fluorescence kinetic, PGE2 substrate. Potency, µM, most hits filed as inhibitors. actives 4.3% (n = 150,000)
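20 nM HPGD preincubated 15 min at room temperature with compound in 50 mM Tris-HCl pH 8, 0.01% Tween 20. Started with 1 mM NAD+ and 30 uM prostaglandin E2; NADH fluorescence (360/450 nm) read 5 times over 30-s intervals, last minus first.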
ALDH1A1 block: blocks purified human ALDH1A1 activity | P00352 | Purified ALDH1A1, NADH fluorescence, propionaldehyde substrate | Potency, µM (series often up to 75.3 µM), hits mostly inhibitors | actives 7.3% (n = 220,000)
Target sequence (P00352 whole entry, looked up): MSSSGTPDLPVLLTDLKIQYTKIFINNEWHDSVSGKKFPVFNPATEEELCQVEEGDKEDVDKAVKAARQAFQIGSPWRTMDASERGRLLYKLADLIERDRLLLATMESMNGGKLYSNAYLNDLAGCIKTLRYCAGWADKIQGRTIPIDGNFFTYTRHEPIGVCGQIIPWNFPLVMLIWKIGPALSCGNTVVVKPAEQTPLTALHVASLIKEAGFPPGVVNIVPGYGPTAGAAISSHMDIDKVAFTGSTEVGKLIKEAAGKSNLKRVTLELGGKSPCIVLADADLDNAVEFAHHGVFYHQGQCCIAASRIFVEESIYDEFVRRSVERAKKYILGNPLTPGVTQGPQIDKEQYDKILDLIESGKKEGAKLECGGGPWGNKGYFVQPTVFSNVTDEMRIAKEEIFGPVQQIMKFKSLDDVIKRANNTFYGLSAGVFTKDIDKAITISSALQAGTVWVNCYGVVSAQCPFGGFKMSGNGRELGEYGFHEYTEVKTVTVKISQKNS
PNC assembly inh: perinucleolar compartment assembly inhibition; PC3M PTB-GFP, PNC prevalence imaging, 16 h; stronger effect = lower value; activity change (PNC), negative = inhibition, % at 10 µM; actives 3.1% (n = 140,000);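 active = readout at or below -70, meaning at least 70% loss of cells showing the perinucleolar compartment, a nuclear body marking cancer cells; inconclusive = readout between -30 and a set limit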
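Read-out is percentage of cells bearing a perinucleolar compartment, from automated 20x imaging of fixed, Hoechst-stained PC3M PTB-GFP cells. Cells were seeded 4 h, then exposed 16 h to compound (23 nl of library stock) in duplicate plates.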
Large screens that a line does not name were inactive. Sampled rows, rich in hits. Any-hit rate of the full collection: about 11%. Unless noted, calls follow the shape of the dose curve; as a rule, active = well fitted inhibition curve with a large enough effect (not every such curve was filed as active); inconclusive = small, poorly fitted or top-dose-only effect, or another doubt; inactive = no such curve, though single readings can be large or run the other way.

Nc1nc(SCC(=O)N2CCc3ccccc32)[nH]c(=O)c1-c1ccccc1	ALDH1A1 block inconclusive, PNC assembly inh -107
CN(CC(=O)O)CC(=O)O	none (no result: KDM4E inh, PNC assembly inh)
CC(=O)c1cccc(NC(=O)COc2ccccc2)c1	PNC assembly inh inconclusive
CCOC(=O)CN1C(=O)C(O)(c2c(C)[nH]c3ccccc23)c2ccccc21 (centres undefined)	ALDH1A1 block 0.28µM
Cc1cc(-c2n[nH]c(=S)o2)c(C)n1-c1ccccc1	ALDH1A1 block 3.5µM, PNC assembly inh inconclusive
Cc1cc(C=O)c(C)n1-c1ccc(N2CCCC2)c([N+](=O)[O-])c1	HPGD inh 14.1µM, ALDH1A1 block 0.447µM
COc1cccc(-c2noc(CCC(=O)NC3CCCCC3)n2)c1	none
CSc1cccc(NC(=O)COc2ccccc2)c1	HPGD inh 17.8µM, ALDH1A1 block inconclusive
COc1ccc([C@@H](C)c2cc3c(cc2O)OCO3)cc1	none (no result: KDM4E inh, PNC assembly inh)
CCCCCn1c(CN2CCN(CCO)CC2)nc2c1c(=O)n(C)c(=O)n2C	ALDH1A1 block inconclusive
Nc1ccc(Oc2ccc3c(c2)C(=O)N(CC2CCCO2)C3=O)cc1 (centres undefined)	ALDH1A1 block 28.2µM (no result: HPGD inh, PNC assembly inh)
CN(C)c1ccc(-c2nc3ccccn3c2/N=C/c2ccc(Br)cc2)cc1	ALDH1A1 block inconclusive, PNC assembly inh -112.2
O=C(O)c1ccc(C2SCC(=O)N2Cc2ccccc2)cc1 (centres undefined)	none
Cc1cc2oc(=O)cc(-c3ccccc3)c2c(C)c1-c1ccc(F)c(Cl)c1	none (no result: KDM4E inh, PNC assembly inh)
COc1ccc(Cl)cc1NC(=O)COC(=O)/C=C/c1c(C)nn(C2CCS(=O)(=O)C2)c1Cl (centres undefined)	ALDH1A1 block 25.1µM (no result: HPGD inh)
S=c1[nH]c(-c2ccc(Cl)cc2)cs1	ALDH1A1 block 3.2µM (no result: HPGD inh, PNC assembly inh)
CCOC(=O)C1CCCN(C(=O)c2cccc([N+](=O)[O-])c2C)C1 (centres undefined)	none (no result: HPGD inh, PNC assembly inh)
Cc1ccc(CSC2=NCCN2C(=O)c2ccc([N+](=O)[O-])cc2)cc1	ALDH1A1 block 15.8µM (no result: HPGD inh, PNC assembly inh)
COc1ccc(C(=O)N2CCC3(CCCN(Cc4ccncc4)C3)CC2)cc1	none (no result: KDM4E inh, PNC assembly inh)
CN1CCc2cc3c(c4c2[C@H]1[C@H](O)c1ccccc1-4)OCO3	KDM4E inh 17.8µM, HPGD inh inconclusive
O=c1c(C/C=C/c2ccccc2)c(O)ccn1Cc1cccc(Cl)c1	none (no result: HPGD inh, PNC assembly inh)
c1ccc(C2=NN[C@@H]3c4ccccc4-c4ccccc4N3C2)cc1	ALDH1A1 block inconclusive (no result: KDM4E inh, PNC assembly inh)
COc1ccc(C2C3=C(CCCC3=O)Nc3nc(SCc4ccccc4)nn32)cc1OC (centres undefined)	PNC assembly inh -86
O=P1(O)Oc2c(-c3ccccc3)cc3ccccc3c2-c2c(c(-c3ccccc3)cc3ccccc23)O1	KDM4E inh inconclusive (no result: PNC assembly inh)
Cc1ccc(S(=O)(=O)N2CCCCC2)cc1NC(=O)COC(=O)c1ccccc1F	ALDH1A1 block inconclusive (no result: HPGD inh, PNC assembly inh)
COc1cc(/C=C(\C#N)c2nc3ccccc3[nH]2)c([N+](=O)[O-])cc1OCc1ccccc1	HPGD inh inconclusive, ALDH1A1 block 0.562µM
CCc1cc2c(NC(C(=O)O)C(C)C)ncnc2s1 (centres undefined)	ALDH1A1 block 16µM
Cc1ccc(C(=O)NCCn2cc(SCC(=O)Nc3cc(C)on3)c3ccccc32)cc1	ALDH1A1 block 13µM, PNC assembly inh inconclusive
CC(NC(=O)CSc1nc2ccccc2c(=O)[nH]1)c1ccccc1 (centres undefined)	none
C=CCN1C(=O)S/C(=C/c2ccc(Sc3nc4ccccc4[nH]3)o2)C1=O	ALDH1A1 block 10µM
O=C(Nc1ccccc1)c1ccc2nc(-c3ccco3)c(-c3ccco3)nc2c1	KDM4E inh inconclusive, HPGD inh 5µM, ALDH1A1 block 0.18µM
COc1cccc(CS(=O)(=O)c2nnnn2-c2ccc(F)cc2Br)c1	ALDH1A1 block inconclusive (no result: PNC assembly inh)
Cc1ccc(C(=O)N2CCN=C2SCc2ccc([N+](=O)[O-])cc2)cc1	ALDH1A1 block inconclusive
COc1cc([N+](=O)[O-])cc(/C=N/NC(=O)CSc2ccccn2)c1O	KDM4E inh 20µM (no result: HPGD inh, ALDH1A1 block, PNC assembly inh)
O=C1CC(SCc2nc3ccccc3[nH]2)C(=O)N1c1cccc(F)c1 (centres undefined)	KDM4E inh inconclusive, ALDH1A1 block 13µM
CC(=O)c1ccc(NC(=O)CSc2nnc(-c3ccco3)c(-c3ccco3)n2)cc1	KDM4E inh 16µM, ALDH1A1 block 1.4µM (no result: HPGD inh, PNC assembly inh)
Cc1ccccc1OCc1nc2ccccc2c(=O)n1/N=C/c1c[nH]c2ccccc12	PNC assembly inh -123
c1ccc2oc(-c3ccn[nH]3)cc2c1	none (no result: HPGD inh, ALDH1A1 block, PNC assembly inh)
Cc1sc2nc(SCC(=O)N3CCOCC3)[nH]c(=O)c2c1C	HPGD inh 15.8µM
O=C(c1cc(-c2cccnc2)nc2ccc(Br)cc12)N1CCN(c2ncccn2)CC1	HPGD inh 16µM, PNC assembly inh inconclusive
C/C(Cl)=C\CSc1nnc2n(N)c(=O)c3ccccc3n12	ALDH1A1 block 18µM

Assay outcomes (PubChem BioAssay)
